Measurements published in PubChem BioAssay (NCATS).
Where “and” joins values, the source holds several entries; their conditions need not be identical. Equal entries are not always repeated. Records with an inconclusive call do not appear. Calls of active or inactive are those of the source. Unless noted, calls follow the shape of the dose curve; as a rule, active = well fitted curve in either direction with a large enough effect (not every such curve was filed as active); inconclusive = small, poorly fitted or top-dose-only effect, or another doubt; inactive = flat fitted curve, though single readings scatter.

What was measured:
[1] = biological target: Cytochrome P450 1A2 (Homo sapiens) (UniProt P05177); test: p450-cyp1a2 (AID 410; calls by dose curve; also: potency is read from the fitted curve at half-maximal effect)
Chain of Cytochrome P450 1A2 (Homo sapiens) (P05177 whole entry, looked up): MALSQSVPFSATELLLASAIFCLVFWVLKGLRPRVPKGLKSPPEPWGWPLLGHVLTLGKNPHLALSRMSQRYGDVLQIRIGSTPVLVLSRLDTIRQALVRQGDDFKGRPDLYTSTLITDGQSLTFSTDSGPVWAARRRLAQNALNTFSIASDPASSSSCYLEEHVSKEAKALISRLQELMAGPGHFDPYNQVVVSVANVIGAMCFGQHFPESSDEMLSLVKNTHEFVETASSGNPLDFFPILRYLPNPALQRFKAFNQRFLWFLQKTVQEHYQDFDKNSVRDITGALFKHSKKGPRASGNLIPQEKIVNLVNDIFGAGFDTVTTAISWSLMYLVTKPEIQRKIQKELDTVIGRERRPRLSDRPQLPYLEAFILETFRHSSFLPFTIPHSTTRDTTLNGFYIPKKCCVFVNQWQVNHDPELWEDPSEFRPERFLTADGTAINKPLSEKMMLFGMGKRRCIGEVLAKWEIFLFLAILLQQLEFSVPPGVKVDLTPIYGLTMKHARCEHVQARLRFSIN
Procedure, shortened: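 Human CYP1A2 (20nM) demethylated Luciferin-ME at its Km (100uM) in 100mM KPO4. After 10 min compound preincubation, NADPH regeneration ran the reaction 60 min at room temperature. Luciferin was read by luminescence, normalized to 57 uM furafylline.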

[2] = biological target: Glucocorticoid receptor (Homo sapiens) (UniProt P04150); test: GR-EFC Redistribution (AID 451; calls by dose curve; also: potency is read from the fitted curve at half-maximal effect); settings: CHO-K1 GR-EFC translocation, beta-gal luminescence, 2 h
Chain of Glucocorticoid receptor (Homo sapiens) (P04150 whole entry, looked up, the tested form may be a part): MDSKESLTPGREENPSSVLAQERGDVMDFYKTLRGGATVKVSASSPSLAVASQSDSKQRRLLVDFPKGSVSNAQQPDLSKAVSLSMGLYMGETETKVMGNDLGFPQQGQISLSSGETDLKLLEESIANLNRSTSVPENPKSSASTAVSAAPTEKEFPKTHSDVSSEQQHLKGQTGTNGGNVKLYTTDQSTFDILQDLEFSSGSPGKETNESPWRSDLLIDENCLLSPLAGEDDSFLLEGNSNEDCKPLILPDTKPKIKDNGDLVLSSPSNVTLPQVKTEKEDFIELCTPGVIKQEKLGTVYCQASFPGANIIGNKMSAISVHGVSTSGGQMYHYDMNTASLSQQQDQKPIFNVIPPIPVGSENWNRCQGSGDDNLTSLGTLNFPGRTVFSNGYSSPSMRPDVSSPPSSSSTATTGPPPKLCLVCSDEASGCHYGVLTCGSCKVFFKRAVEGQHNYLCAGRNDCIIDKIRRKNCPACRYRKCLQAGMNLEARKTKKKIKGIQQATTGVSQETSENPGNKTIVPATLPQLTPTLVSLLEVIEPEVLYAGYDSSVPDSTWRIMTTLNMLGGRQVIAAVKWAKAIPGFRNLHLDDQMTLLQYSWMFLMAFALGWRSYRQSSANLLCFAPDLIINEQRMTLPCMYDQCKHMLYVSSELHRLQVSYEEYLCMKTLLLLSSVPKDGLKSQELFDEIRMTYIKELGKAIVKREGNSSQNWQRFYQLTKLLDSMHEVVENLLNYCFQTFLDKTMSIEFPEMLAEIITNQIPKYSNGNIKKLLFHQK
Procedure, shortened: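 CHO-K1 cells expressing nuclear EA and GR-ED fragments of b-gal; compounds titrated up to 46 uM final, 2 h at 37 C. GR nuclear translocation read as complemented b-gal luminescence after 1 h RT detection.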

[3] = biological target: Mitogen-activated protein kinase 10 (Mus musculus) (UniProt Q61831); test: JNK3 AlphaScreen Assay (AID 530);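 also: kinase came from lysate of stimulated human HepG2 cells; signal reports phosphorylation of biotinylated GST-cJun 1-79 at Ser73 with 10 µM ATP; % is scaled to controls: 0 for no effect and ±100 for the full control effect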
Procedure, shortened: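 qHTS format: compounds tested as titrations against IL-1beta/TNF-alpha-activated HepG2 lysate JNK3 with biotin-GST-cJun substrate and 10 uM ATP at room temperature. Loss of anti-phospho-cJun AlphaScreen signal indicates inhibition.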

[4] = Cell Viability - BJ (AID 421; calls by dose curve;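 also: potency is read from the fitted curve at half-maximal effect; cells exposed to compound for 40 hours at 37 °C before readout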); settings: BJ fibroblast viability, qHTS
Procedure, shortened: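 Normal human BJ foreskin fibroblasts, 1500/well in complete medium, treated 40 hr at 37 °C. Cellular ATP by CellTiter-Glo luminescence; normalized to DMSO and 100 uM tamoxifen, AC50 from Hill fit.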

[5] = Cell Viability - HepG2 (AID 433; calls by dose curve;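 also: potency is read from the fitted curve at half-maximal effect; potency for ATP loss meaning cytotoxicity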); settings: qHTS
Procedure, shortened: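 Read-out is luciferase-based quantitation of cellular ATP as a measure of viable HepG2 cells after 40 h treatment at 37 °C. Signal decrease is scaled between DMSO-only and 100 uM tamoxifen controls, with AC50 fitted by the Hill equation.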

[6] = Stat Signaling Pathway (AID 446); settings: ME-180 SIE beta-lactamase reporter, IL-6 stimulated, 5 h;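 also: ME-180 cervical cancer cells given 40 pM IL-6 alongside compound; SIE-controlled beta-lactamase reporter measured as 460/530 nm FRET emission ratio; % is scaled to controls: 0 for no effect and ±100 for the full control effect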
Procedure, shortened: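 ME-180 cells carrying a SIE-driven beta-lactamase reporter are stimulated with 40 pM IL-6 for 5 h at 37C in the presence of compound. The 460/530 nm FRET substrate ratio is read after 2.5 h at RT. Data are normalised to 300 pM IL-6 and to 125 nM JAK inhibitor controls.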

[7] = Cell Viability - N2a (AID 540; active = well fitted curve in the direction sought with a large enough effect; an effect the other way counts as inactive or inconclusive; also: nearly all actives have a fitted effect of over 45% in size; also: potency is read from the fitted curve at half-maximal effect;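 as to activity change, negative = cytotoxicity: plate controls were DMSO alone for no effect and tamoxifen control for full effect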); settings: N2a mouse neuroblastoma cell viability; activity change, negative = cytotoxicity: at 92.2 µM (top of the series)
Procedure, shortened: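 Mouse neuroblastoma N2a cells (1500/well) were preincubated 5 hr at 37 °C, then exposed to compounds for 40 hr at 37 °C in complete medium. Viability was read as intracellular ATP by CellTiter-Glo luminescence; AC50 from Hill fits.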

[8] = Cell Viability - NIH 3T3 (AID 541; active = well fitted curve in the direction sought with a large enough effect; an effect the other way counts as inactive or inconclusive;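 also: plate controls were DMSO alone for no effect and tamoxifen positive control for full effect; nearly all actives have a fitted effect of over 25% in size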); settings: NIH 3T3 cell viability, qHTS; at 92.2 µM (top of the series)
Procedure, shortened: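 NIH 3T3 mouse embryo fibroblasts (1000 cells/well) were plated in complete medium and treated with compound for 40 hr at 37 °C. Viability was read as intracellular ATP by CellTiter-Glo luminescence; AC50 values came from Hill-equation fits of concentration-response data.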

[9] = Cell Viability - HUV-EC-C (AID 542; active = well fitted curve in the direction sought with a large enough effect; an effect the other way counts as inactive or inconclusive; also: nearly all actives have a fitted effect of over 35% in size; also: potency is read from the fitted curve at half-maximal effect)
Procedure, shortened: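 HUV-EC-C normal human vascular endothelial cells, 1000 cells/well, pre-incubated 5 hr at 37 °C, then exposed to compounds for 40 hr at 37 °C in complete medium. Viability measured as intracellular ATP by CellTiter-Glo luminescence; AC50 from Hill fits.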

[10] = Cell Viability - SH-SY5Y (AID 544; active = well fitted curve in the direction sought with a large enough effect; an effect the other way counts as inactive or inconclusive; also: nearly all actives have a fitted effect of over 55% in size; also: potency is read from the fitted curve at half-maximal effect;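 as to viability change, negative = cytotoxic: 0% = DMSO alone and -100% = 100 µM tamoxifen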); settings: SH-SY5Y neuroblastoma cell viability; viability change, negative = cytotoxic: at 92.2 µM (top of the series)
Procedure, shortened: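 Human neuroblastoma SH-SY5Y cells (1500/well) in complete medium were exposed to compounds for 40 hr at 37 °C; intracellular ATP was then quantified by CellTiter-Glo luminescence after 20 min at room temperature. AC50 came from Hill-equation concentration-response fits.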

[11] = Cell Viability - Mesenchymal (AID 546; active = well fitted curve in the direction sought with a large enough effect; an effect the other way counts as inactive or inconclusive;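 also: cells exposed to compound for 40 hours before reading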; also: potency is read from the fitted curve at half-maximal effect;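 as to activity change, negative = cytotoxicity: 0% = DMSO only and -100% = 100 µM tamoxifen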); settings: mesenchymal cells viability, qHTS; activity change, negative = cytotoxicity: at 91.7 µM (top of the series)
Procedure, shortened: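 Human kidney mesenchymal cells from normal renal glomeruli, 1000 cells/well, rested 5 hr at 37 °C, then treated 40 hr at 37 °C in complete medium. Cellular ATP read by CellTiter-Glo luminescence; AC50 from Hill-equation fits.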

[12] = AP1 Signaling Pathway (AID 357); also: % is scaled to controls: 0 for no effect and ±100 for the full control effect
Procedure, shortened: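 AP-1-bla ME-180 cells with beta-lactamase reporter under AP-1 response element, stimulated with EC50 EGF; compounds titrated, 5 hours at 37 degrees Celsius. CCF4 read at 460/530 nm ratio; positive and negative modulators judged by AC50.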

[13] = NFAT Signaling Pathway (AID 444);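 also: carbachol stimulus at about its EC50 of 1 µM final; % is scaled to controls: 0 for no effect and ±100 for the full control effect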
Procedure, shortened: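 Jurkat cells with NFAT-driven β-lactamase reporter and co-expressed M1 receptor, stimulated with carbachol (final 1 uM, ~EC50), compound titration, 5 h at 37 °C. CCF4 loaded 1 h at RT; 460/530 nm ratio gave %activity and AC50.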

[14] = Cell Viability - Jurkat (AID 426;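 active = dose-dependent loss of cell ATP signal giving a full or clear fitted curve, ranked by lower potency value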; also: potency is read from the fitted curve at half-maximal effect); settings: qHTS
Procedure, shortened: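 Jurkat (clone E6-1, human T-cell leukemia) cells, 5000/well in complete medium, were exposed to compound for 40 hr at 37 °C. Viability was read as intracellular ATP by CellTiter-Glo luminescence; AC50 came from Hill fits of concentration-response data.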

[15] = Cell Viability - MRC5 (AID 434; calls by dose curve;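 also: potency is read from the fitted curve at half-maximal effect; potency reflects cytotoxicity seen as loss of intracellular ATP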); settings: MRC5 lung fibroblast viability, qHTS
Procedure, shortened: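 MRC5 normal human lung fibroblasts, 1500 cells/well, exposed to compound for 40 hr at 37 C. Cellular ATP was read by CellTiter-Glo luminescence; data normalized to DMSO and 100 uM tamoxifen, with AC50 from Hill fits.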

[16] = Cell Viability - SK-N-SH (AID 435; calls by dose curve;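 also: potency is read from the fitted curve at half-maximal effect; compound exposure lasted 40 h at 37 °C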); settings: SK-N-SH neuroblastoma cell viability qHTS
Procedure, shortened: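 Luminescent ATP signal served as the viability read-out after 40 hours of compound treatment of human neuroblastoma SK-N-SH cells. Concentration-response data, scaled between DMSO and 100 uM tamoxifen, gave AC50 values by standard Hill modeling.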

[17] = Cell Viability - H-4-II-E (AID 543; active = well fitted curve in the direction sought with a large enough effect; an effect the other way counts as inactive or inconclusive; also: nearly all actives have a fitted effect of over 35% in size; also: potency is read from the fitted curve at half-maximal effect)
Procedure, shortened: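 Rat hepatoma H-4-II-E cells (1500/well) were plated, incubated 5 hr at 37 °C, then exposed to compounds for 40 hr at 37 °C. Cellular ATP was read by CellTiter-Glo luminescence; AC50 came from Hill-equation fits of concentration-response data.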

[18] = Cell Viability - Renal Proximal Tubule (AID 545; active = well fitted curve in the direction sought with a large enough effect; an effect the other way counts as inactive or inconclusive; also: nearly all actives have a fitted effect of over 40% in size; also: potency is read from the fitted curve at half-maximal effect;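 as to activity change, negative = cytotoxicity: 0% = DMSO only and -100% = 100 µM tamoxifen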); settings: renal proximal tubule cells viability, primary cells of rat origin; activity change, negative = cytotoxicity: at 91.7 µM (top of the series)
Procedure, shortened: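 Luminescent ATP signal (CellTiter-Glo) served as the viability read-out after 40 hr compound exposure of freshly isolated rat proximal tubule cells at 37 °C. Concentration-dependent ATP loss was fitted with the Hill equation to give AC50.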

[19] = Cell Viability - Hek293 (AID 427;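 active = compounds whose dose-response curve shows a full or clear partial loss of cell viability, called from curve shape rather than a numeric limit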;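 also: potency is read from the fitted curve at half-maximal effect; cells exposed to compound for 40 hours at 37 °C before reading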); settings: qHTS
Procedure, shortened: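 HEK293 cells in complete medium were exposed to compound for 40 hr at 37 °C, then cellular ATP was read by CellTiter-Glo luminescence. Data were normalized to DMSO (basal) and 100 uM tamoxifen (100% inhibition), and AC50 came from Hill fits.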

CCCCCCCCCCCC1=C(O)C(=O)C=C(O)C1=O
inactive: Potency [1] | Potency [2] > 46 µM | outcome [3]

O=c1cc(-c2ccc(O)cc2)oc2cc(O)cc(O)c12
inactive: Potency [4] > 92 µM | Potency [5] > 92 µM | Potency [2] > 46 µM and > 20.6 µM | Potency [7] | Potency [9] | Potency [11]
active: activity, negative = inhibition ([6]; at 17.2 µM (top of the series)) -101% | activity change, negative = cytotoxicity [8] -105% | Potency [10] 25.1 µM

NC(N)=Nc1nc(CSCC/C(N)=N/S(N)(=O)=O)cs1
inactive: outcome [12] | outcome [13] | activity, negative = inhibition ([6]; at 17.2 µM (top of the series)) 12% and 11.5% | activity, negative = inhibition ([6]; at 38 µM (top of the series)) 1.63% | Potency [2] > 46 µM and > 20.6 µM | outcome [3]

O=c1cc(-c2ccccc2)oc2cc(O)c(O)c(O)c12
inactive: Potency [2] > 46 µM | outcome [3]
active: Potency [1] 398 nM and 501 nM

O=C(O)c1cc(-c2ccccc2)nc2ccccc12
inactive: outcome [12] | outcome [13] | activity, negative = inhibition ([6]; at 17.2 µM (top of the series)) -0.648%

O=c1cc(-c2ccccc2)oc2cc(O)cc(O)c12
inactive: Potency [2] > 20.6 µM

CC(C(=O)O)c1ccc(-c2ccccc2)c(F)c1 (centres undefined)
inactive: outcome [12] | outcome [13] | activity, negative = inhibition ([6]; at 17.2 µM (top of the series)) -6.1%

CC1(C)CCC2=C(O1)c1ccccc1C(=O)C2=O
active: Potency [1] 3.98 µM
inactive: Potency [2] > 46 µM | outcome [3]

COc1ccc2c3c1OC1C[C@@H](O)C=C[C@@]31CCN(C)C2 (some centres undefined)
inactive: outcome [12] | outcome [13] | activity, negative = inhibition ([6]; at 17.2 µM (top of the series)) 12.6% | Potency [2] > 20.6 µM | outcome [3]

CC1=C(/C=C/C(C)=C/C=C/C(C)=C/C(=O)Nc2ccc(O)cc2)C(C)(C)CCC1
active: Potency [4] 30.8 µM | Potency [14] 2.16 µM | Potency [5] 34.9 µM | Potency [15] 24.7 µM | Potency [16] 7.43 µM | Potency [7] 31.6 µM | activity change, negative = cytotoxicity [8] -85.6% | Potency [9] 31.6 µM | Potency [17] 20 µM | Potency [10] 12.6 µM | Potency [18] 20 µM | Potency [11] 31.6 µM
inactive: outcome [3]

O=c1c(O)c(-c2ccc(O)cc2)oc2cc(O)cc(O)c12
inactive: Potency [4] > 92 µM | Potency [14] > 92 µM | Potency [19] > 92 µM | Potency [5] > 92 µM | Potency [15] > 92 µM | Potency [16] > 92 µM | Potency [2] > 20.6 µM and > 46 µM | outcome [3] | Potency [7] | Potency [9] | Potency [18] | Potency [11]

O=c1[nH]cnc2c1ncn2[C@H]1CC[C@@H](CO)O1
inactive: Potency [4] > 92 µM | Potency [14] > 92 µM | Potency [19] > 92 µM | Potency [5] > 92 µM | Potency [15] > 92 µM | Potency [16] > 92 µM | Potency [7] | activity change, negative = cytotoxicity [8] 6.95% | Potency [9] | Potency [17] | Potency [10] | Potency [18] | Potency [11]

CS(=O)c1ccc(-c2nc(-c3ccc(F)cc3)c(-c3ccncc3)[nH]2)cc1 (centres undefined)
active: Potency [1] 631 nM and 3.98 µM
inactive: Potency [2] > 46 µM

Nc1ncnc2c1ncn2[C@@H]1O[C@@H](CO)[C@H](O)[C@H]1O
inactive: outcome [12] | outcome [13] | activity, negative = inhibition ([6]; at 17.2 µM (top of the series)) -10% | Potency [2] > 20.6 µM | outcome [3]

CC(C)(C)c1ccc(C(O)CCCN2CCC(C(O)(c3ccccc3)c3ccccc3)CC2)cc1 (centres undefined)
inactive: outcome [12] | outcome [13] | activity, negative = inhibition ([6]; at 17.2 µM (top of the series)) -1.77%

COc1ccc(-c2coc3cc(O)ccc3c2=O)cc1
active: Potency [1] 0.631 µM
inactive: Potency [2] > 46 µM | outcome [3]

CCN(CC)CCNC(=O)c1ccc(N)cc1
inactive: outcome [12] | outcome [13] | activity, negative = inhibition ([6]; at 17.2 µM (top of the series)) 5.34% and 0.638% | activity, negative = inhibition ([6]; at 38 µM (top of the series)) 3.95% | outcome [3]

CC[C@]1(O)C[C@@H]2CN(CCc3c([nH]c4ccccc34)[C@@](C(=O)OC)(c3cc4c(cc3OC)N(C)[C@H]3[C@@](O)(C(=O)OC)[C@H](OC(C)=O)[C@]5(CC)C=CCN6CC[C@]43[C@@H]65)C2)C1
inactive: outcome [12] | activity, negative = inhibition ([6]; at 17.2 µM (top of the series)) -9.58%
